Assay outcomes deposited in PubChem BioAssay by National Center for Advancing Translational Sciences (NCATS).
DRD3 antagonist: D3 dopamine receptor (human) antagonism. max response, negative = inhibition, %. D3R cells, DiscoveRx beta-arrestin luminescence, antagonist mode; stronger effect = lower value. 360,000 tested, 2.5% active. P35462; in the data active means max response below about -50%; inconclusive means no clear call, values can overlap the other calls; further: on the % scale 0 is the no-effect control and ±100 the full control effect
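Cells expressing the human receptor were seeded at 1500 cells/well, incubated overnight at 37 degrees C in 5% CO2, then exposed to library compounds with dopamine controls for 90 minutes at 37 degrees C before luminescent detection.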
Integrin act MD: activates integrin-mediated alleviation for muscular dystrophy | alpha7betagal myoblasts, beta-gal FDG fluorescence, 48 h | AID 624291 | Potency, µM (highest dose often 38.3 µM), for inactives: at the top dose activation, actives largely listed as activators | 350,000 tested, 0.064% active;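 further: potency means the concentration at half of the fitted maximal effect; 100% = response of the positive control SU9516; nearly all actives have a fitted effect of over 60% in size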
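Alpha7betagal+/- myoblasts (passage 13) were plated 16-24 hr, then exposed to compounds (1:260 dilution of DMSO stock) for 48 hours at 37C. After MPER lysis, β-galactosidase reporter activity was read as FDG fluorescence (ex 480/em 540) after 30 minutes.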
IDH1 R132H inh: inhibitors of human mutant IDH1 R132H; O75874; IDH1-R132H enzyme, NADPH consumption, diaphorase/resazurin fluorescence; Potency, µM (series often up to 76.6 µM), for the others: at the top dose activity change, negative = inhibition, hits mostly inhibitors; 390,000 tested, 0.093% active; AID 602179; further: potency means the concentration at half of the fitted maximal effect; on the % scale 0 is the no-effect control and ±100 the full control effect; nearly all actives have a fitted effect of over 65% in size
Target sequence (O75874 whole entry R132H, stated change not applied): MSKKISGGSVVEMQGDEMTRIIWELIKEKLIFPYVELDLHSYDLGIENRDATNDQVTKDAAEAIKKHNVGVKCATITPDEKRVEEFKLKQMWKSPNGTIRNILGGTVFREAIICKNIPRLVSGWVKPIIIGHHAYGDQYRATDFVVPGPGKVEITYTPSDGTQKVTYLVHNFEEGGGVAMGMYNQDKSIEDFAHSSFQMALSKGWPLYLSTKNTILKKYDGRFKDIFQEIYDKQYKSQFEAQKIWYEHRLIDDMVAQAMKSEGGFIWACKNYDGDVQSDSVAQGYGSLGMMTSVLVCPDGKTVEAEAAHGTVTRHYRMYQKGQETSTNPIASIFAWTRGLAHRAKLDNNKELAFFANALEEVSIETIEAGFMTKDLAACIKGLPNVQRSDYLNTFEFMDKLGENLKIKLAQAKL
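IDH1-R132H (0.5 ug/mL) preincubated 30 min with compound, then NADPH (0.016 mM) and alpha-KG (2 mM) added; 80 min at RT, pH 7.5. Remaining NADPH coupled via diaphorase/resazurin to fluorescence (540/590 nm); concentration-response curves normalized to no-enzyme control.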
B2AR arrestin: beta2AR (human) beta-arrestin recruitment activity | AID 492947 | 330,000 tested, 0.02% active | beta-arrestin recruitment to beta2AR, cell-based reporter | Potency, µM (highest dose often 46.1 µM), for inactives: at the highest dose activation, most hits filed as activators;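 further: potency means the concentration at half of the fitted maximal effect; 0% = DMSO controls and full agonism = EC100 isoproterenol or metaproterenol; nearly all actives have a fitted effect of over 65% in size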
DRD3 agonist: agonists of human D3 dopamine receptor; P35462; 410,000 tested, 0.58% active; max activation, %; D3R DiscoveRx beta-arrestin cells, luminescence, 90 min; in the data active means max activation above about 30%; further: 0% is about no effect
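Agonist mode: compounds and dopamine controls were applied to plated cells for 90 min at 37 degrees C after an overnight attachment at 1500 cells/well. Luminescent read-out followed 30 - 60 minutes at room temperature with DiscoveRx detection reagent.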
Active calls of the source: *; u = inconclusive; x = no result given; [ ] = another dose, or the depositor's remark. Rows were chosen to be rich in hits. Some 2.9% of all compounds tested hit in one or more screens of this group. Unless noted, the call rests on the fitted dose curve; in most records, active means well fitted curve in the direction sought with a large enough effect; inconclusive means small, poorly fitted or top-dose-only effect, or another doubt; inactive means no such curve, though single readings can be large; an effect the other way counts as inactive or inconclusive.

SMILES	DRD3 antagonist	Integrin act MD	IDH1 R132H inh	B2AR arrestin	DRD3 agonist
COc1ccc([C@H]2/C=C\CN(S(=O)(=O)/C=C/c3ccccc3)[C@@H](C)C(=O)N2Cc2ccc(F)cc2)cc1	7	-17%	-7%	x	40*
CCOc1ccc(N=Nc2ccc(O)c3ncccc23)cc1	-58*	37%	0%	-1%	-3
Cc1cc(NC(=O)C2Oc3ccccc3OC2C)no1 (configuration not stated)	-138*	29%	-3%	0%	1
Cc1ccc(NC(=O)CSc2nc(-c3cccs3)cc(C(F)(F)F)n2)cc1C	x	x	-5%	x	-1
Cc1cc(NC(=O)C2CCN(S(=O)(=O)c3ccc(Br)s3)CC2)ccc1Br	x	x	1%	x	8
Cc1cccc(NS(=O)(=O)c2ccc3oc(=O)c4ncn(C)c4c3c2)c1C	x	x	8%	x	42*
CC(C)[C@@H]1CC[C@@H](C)C[C@H]1OC(=O)c1ccccc1O	x	x	x	x	10
CCOc1ccc2nc(NC(=O)c3nc(SCc4ccc(C)cc4)ncc3Cl)sc2c1	x	x	-17%	x	6
COc1ccc(C2C(=O)N(C3CCCCCC3)CC(=O)N2Cc2ccccc2)cc1 (configuration not stated)	x	x	0%	x	-14
COc1ccc(C(CNC(=O)c2ccc(C)o2)N2CCOCC2)cc1 (configuration not stated)	0	11%	0%	0%	-6
S=C1NCCc2ccc(Cl)cc2C1c1ccccc1 (configuration not stated)	-62*	-34%	-3%	0%	-3
O=[N+]([O-])c1cc(Cl)cc(/C=N/n2cnnc2)c1O	-57*	u	1%	-1%	-12
Cc1ccc(S(=O)(=O)NCCc2nnc3ccc(SCc4cccc(F)c4)nn23)cc1	x	x	5%	x	-4
O=C(CSc1nnc(CNc2ccccc2)o1)N1CCc2ccccc21	14	7%	-2%	0%	44*
CCCCCCCCCCCCCCCC(=O)OC[C@@H](NC(=O)C(Cl)Cl)[C@H](O)c1ccc([N+](=O)[O-])cc1	x	x	x	x	-3
Cc1cc(NC(=O)c2ccc(Cl)cc2Cl)no1	-8	1.4µM*	1%	-1%	2
COc1ccccc1Cc1c(-c2ccco2)nc2ccc(C)cn12	-50*	x	x	x	-13
CCc1nn(CC(=O)NCCc2ccc(OC)cc2OC)c(=O)c2cc3sccc3n12	x	x	-2%	x	-16
O=c1oc2ccccc2c2c1C1O[C@](c3ccsc3)(Cc3ccccc31)O2	x	x	x	-3%[9.22 µM]	x
C=Cc1ccc(Cn2c(=O)cc(C)c3c(C)nn(C)c32)cc1	x	x	3%	x	2
C=CCn1cc(/C=N/NC(=O)COc2cccc3cccnc23)c2ccccc21	8	-11%	8%	0%	4
COc1ccccc1C1C(C(N)=O)=C(C)Nc2nc(SCc3ccccc3F)nn21 (configuration not stated)	x	x	28%	x	-5
c1ccc(CN2CCN(CCN3CCn4c3nc3ccccc34)CC2)cc1	-72*	0%	-3%	-1%	1
COc1cc(/C=C2\SC(=O)N(CC(=O)Nc3cccc(C)c3)C2=O)cc([N+](=O)[O-])c1O	39	-10%	8%	0%	38*
CC1(C)Cc2c(sc3nc[nH]c(=O)c23)CO1	-6	19%	6%	-1%	-6
SMILES	DRD3 antagonist	Integrin act MD	IDH1 R132H inh	B2AR arrestin	DRD3 agonist
CN(C)c1ccc(/C=N/N2C(=S)SC(C)(C)C2N(O)C(=O)Nc2ccc([N+](=O)[O-])cc2)cc1 (configuration not stated)	-67*	-9%	7%	0%	-2
COC(=O)c1c(-c2ccc(S(C)(=O)=O)cc2)sc2cc(OC)ccc12	67	-18%	11%	0%	31*
COc1ccc(C(CCN2CCOCC2)c2c(O)cc(OC)cc2OC)cc1 (configuration not stated)	-12	-7%	22%	-1%	-7
O=C(Cn1cc(COc2ccccc2[N+](=O)[O-])nn1)c1ccc(O)cc1	-9	-2%	2%	x	37*
CN1CCN(C(=O)CC23CC4CC(CC(C4)C2)C3)CC1	-78*	u	9%	-1%	-4
Cc1ccc(N2CCN(C(=O)c3cnc(N4CCCCC4)c4ccccc34)CC2)c(C)c1	x	x	-16%	x	8
CC(=O)OCC(=O)NCCCOc1cccc(CN2CCCCC2)c1	-81*	x	2%	x	-67
Cc1cccc(OCC(=O)Nc2ccc3c(c2)nc(CCNC(=O)c2ccco2)n3C)c1	x	x	-20%	x	-8
CCN1CCN(C(=O)c2ccc(CSc3ccc(C)cc3)cc2)CC1	-53*	-31%	0%	0%	-30
CN(CCN1CCc2ccccc2C1)Cc1nc(-c2ccc3c(c2)OCO3)no1	-70*	-9%	9%	-1%	-20
Cc1ccccc1-c1nc(CSc2nc3c(c(=O)[nH]2)CCC3)c(C)o1	189	30%	-2%	-1%	30*
CN(Cc1ccccc1)c1ccc(C(CC(N)=O)NC(=O)c2ccc(Br)cc2)cc1[N+](=O)[O-] (configuration not stated)	-52*	11%	7%	0%	-52
c1ccc(-c2nn3c(Cn4nnc5ccccc54)nnc3s2)nc1	-9	-19%	2%	0%	-5
COc1ccccc1CNC(=O)c1sc2nc3n(c(=O)c2c1C)CCC3	x	x	2%	x	-7
Cc1ccc(CNC(=O)CSc2nc(=O)n3cccc(C)c3n2)cc1	3	-18%	4%	0%	0
CCOC(=O)C1CCN(Cc2cnc(Oc3ccc(Cl)cc3C)s2)CC1	-58*	-69%	5%	0%	-21
COc1ccccc1Cn1c(=O)c2ccccc2n2c(SCC(=O)N3CCCCC3)nnc12	15	1%	-1%	0%	6
CC(C)C[C@@H](CO)N(Cc1ccccc1)S(=O)(=O)N(Cc1ccccc1)[C@@H](CO)CC(C)C	123	-40%	12%	0%	-16
CCC1Oc2ccc(C)cc2N(CC(=O)NCCN2CCCCCC2)C1=O (configuration not stated)	u	-22%	3%	0%	-29
COc1ccc(-n2ncc3c(N4CCC(C(N)=O)CC4)ncnc32)cc1	-11	13%[7.66 µM]	10%	-1%	1
Cc1c(CCC(=O)N2CCC(C(=O)O)(c3ccccc3)CC2)c(=O)oc2cc3oc4c(c3cc12)CCCC4	-25	7%	-15%	9%	-4
Cn1c(CNS(=O)(=O)c2ccc(Cl)cc2)n[nH]c1=S	-60*	12%	-4%	0%	-3
